Laboratory results reported in the supplement of paper PMC10849652.
Targets with a hit are over-represented here; the source holds about 8,800 in all. About 0.5% of all pairs of compound and target were hits. A number with no mark means an inactive call.

Tests used:
Assay in all cases: log2 fold change, soluble protein after heating vs DMSO (PISA); higher = thermal stabilisation; K562 lysate, 10 uM; active = over 0.2 and 3.5 SD of the protein, either way, in both replicates (recomputed)
vemurafenib = compound: CCCS(=O)(=O)Nc1ccc(F)c(C(=O)c2c[nH]c3ncc(-c4ccc(Cl)cc4)cc23)c1F [vemurafenib]
Summary of the method: (§1)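 Soluble protein was defined as the supernatant remaining after 21,000xg for 90 min, following pooling of heated aliquots and adjustment to 0.5% NP-40 at 4°C. Before that, crude K562 extract at 1 mg/mL protein in PBS pH 7.4 with 1 mM MgCl2 was treated with 10 μM compound for 30 min and heated for 3 min across 48°C-58°C. Quantification used TMTpro 16plex LC-MS/MS with channel sums equalised, and values are log-two fold changes in thermal stability relative to solvent controls from duplicates.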

[1] = compound: CCCS(=O)(=O)Nc1ccc(F)c(C(=O)c2c[nH]c3ncc(Cl)cc23)c1F
Summary of the method: as §1

barasertib = compound: CCN(CCCOc1ccc2c(Nc3cc(CC(=O)Nc4cccc(F)c4)[nH]n3)ncnc2c1)CCOP(=O)(O)O [barasertib]
Summary of the method: as §1

[2] = compound: CC[C@@H]1C(=O)N(C)c2cnc(Nc3ccc(C(=O)NC4CCN(C)CC4)cc3OC)nc2N1C1CCCC1
Summary of the method: as §1

volasertib = compound: CC[C@@H]1C(=O)N(C)c2cnc(Nc3ccc(C(=O)N[C@H]4CC[C@H](N5CCN(CC6CC6)CC5)CC4)cc3OC)nc2N1C(C)C [volasertib]
Summary of the method: as §1

[3] = compound: CCn1c(C(=O)N(C2CC2)C2CC2)cc2c3c(ncn3C)c(Nc3cc(C)n(C)n3)nc21
Summary of the method: as §1

[4] = compound: CCn1cc(-c2ccnc3[nH]c(-c4cccc(CN(C)C)c4)cc23)c(-c2ccc(NC(=O)N(C)C)cc2)n1
Summary of the method: as §1

[5] = compound: CN1CCC(CNc2ccc3ncc(-c4cccc(OC(F)(F)F)c4)n3n2)CC1
Summary of the method: as §1

saracatinib = compound: CN1CCN(CCOc2cc(OC3CCOCC3)c3c(Nc4c(Cl)ccc5c4OCO5)ncnc3c2)CC1 [saracatinib]
Summary of the method: as §1

sotrastaurin = compound: CN1CCN(c2nc(C3=C(c4c[nH]c5ccccc45)C(=O)NC3=O)c3ccccc3n2)CC1 [sotrastaurin]
Summary of the method: as §1

alvocidib = compound: CN1CC[C@H](c2c(O)cc(O)c3c(=O)cc(-c4ccccc4Cl)oc23)[C@H](O)C1 [alvocidib]
Summary of the method: as §1

Tubastatin A = compound: CN1CCc2c(c3ccccc3n2Cc2ccc(C(=O)NO)cc2)C1 [Tubastatin A]
Summary of the method: as §1

[6] = compound: CNC(=O)C1=CC=CC=C1NC2=NC(=NC=C2Cl)NC3=C(C=C(C=C3)N4CCOCC4)OC
Summary of the method: as §1

defactinib = compound: CNC(=O)c1ccc(Nc2ncc(C(F)(F)F)c(NCc3nccnc3N(C)S(C)(=O)=O)n2)cc1 [defactinib]
Summary of the method: as §1

[7] = compound: CNc1nc(-c2ccc3c(N)n[nH]c3c2)cc(N2C[C@@H](C(=O)NC3CCCCC3)CC[C@H]2C)n1
Summary of the method: as §1

encorafenib = compound: COC(=O)N[C@@H](C)CNc1nccc(-c2cn(C(C)C)nc2-c2cc(Cl)cc(NS(C)(=O)=O)c2F)n1 [encorafenib]
Summary of the method: as §1

[8] = compound: COC(=O)[C@H](CCSC)NC(=O)C1=C(C=C(C=C1)NC[C@H](CS)N)C2=CC=CC=C2
Summary of the method: as §1

alisertib = compound: COc1cc(Nc2ncc3c(n2)-c2ccc(Cl)cc2C(c2c(F)cccc2OC)=NC3)ccc1C(=O)O [alisertib]
Summary of the method: as §1

[9] = compound: COc1cc2nc(-c3cc(F)ccc3O)nc(N[C@@H]3CNC[C@H]3C(C)(C)O)c2cc1OC
Summary of the method: as §1

gefitinib = compound: COc1cc2ncnc(Nc3ccc(F)c(Cl)c3)c2cc1OCCCN1CCOCC1 [gefitinib]
Summary of the method: as §1

Chain of UniProt Q9H467 (Q9H467 whole entry, looked up): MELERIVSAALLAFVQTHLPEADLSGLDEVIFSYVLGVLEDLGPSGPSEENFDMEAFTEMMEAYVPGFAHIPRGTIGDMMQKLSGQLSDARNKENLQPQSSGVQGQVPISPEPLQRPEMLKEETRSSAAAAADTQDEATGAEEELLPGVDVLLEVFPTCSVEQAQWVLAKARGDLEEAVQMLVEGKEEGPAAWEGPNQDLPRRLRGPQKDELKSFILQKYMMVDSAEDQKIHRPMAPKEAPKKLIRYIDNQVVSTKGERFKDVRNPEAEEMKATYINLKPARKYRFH
Chain of UniProt P14868 (P14868 whole entry, looked up): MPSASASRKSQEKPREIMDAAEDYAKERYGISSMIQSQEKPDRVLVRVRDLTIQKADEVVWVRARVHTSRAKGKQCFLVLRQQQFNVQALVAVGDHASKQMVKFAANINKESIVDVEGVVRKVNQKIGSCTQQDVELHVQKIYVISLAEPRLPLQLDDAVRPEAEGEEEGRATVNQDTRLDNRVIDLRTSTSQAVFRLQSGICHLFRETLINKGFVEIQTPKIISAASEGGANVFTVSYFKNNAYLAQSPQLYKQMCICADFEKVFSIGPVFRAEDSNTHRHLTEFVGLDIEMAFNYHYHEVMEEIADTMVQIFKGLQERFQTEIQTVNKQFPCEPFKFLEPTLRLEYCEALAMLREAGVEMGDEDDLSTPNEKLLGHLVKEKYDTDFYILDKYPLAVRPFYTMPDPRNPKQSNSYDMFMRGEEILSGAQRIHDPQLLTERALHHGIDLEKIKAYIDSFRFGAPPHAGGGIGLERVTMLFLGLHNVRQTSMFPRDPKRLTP
Chain of UniProt O15111 (O15111 whole entry, looked up): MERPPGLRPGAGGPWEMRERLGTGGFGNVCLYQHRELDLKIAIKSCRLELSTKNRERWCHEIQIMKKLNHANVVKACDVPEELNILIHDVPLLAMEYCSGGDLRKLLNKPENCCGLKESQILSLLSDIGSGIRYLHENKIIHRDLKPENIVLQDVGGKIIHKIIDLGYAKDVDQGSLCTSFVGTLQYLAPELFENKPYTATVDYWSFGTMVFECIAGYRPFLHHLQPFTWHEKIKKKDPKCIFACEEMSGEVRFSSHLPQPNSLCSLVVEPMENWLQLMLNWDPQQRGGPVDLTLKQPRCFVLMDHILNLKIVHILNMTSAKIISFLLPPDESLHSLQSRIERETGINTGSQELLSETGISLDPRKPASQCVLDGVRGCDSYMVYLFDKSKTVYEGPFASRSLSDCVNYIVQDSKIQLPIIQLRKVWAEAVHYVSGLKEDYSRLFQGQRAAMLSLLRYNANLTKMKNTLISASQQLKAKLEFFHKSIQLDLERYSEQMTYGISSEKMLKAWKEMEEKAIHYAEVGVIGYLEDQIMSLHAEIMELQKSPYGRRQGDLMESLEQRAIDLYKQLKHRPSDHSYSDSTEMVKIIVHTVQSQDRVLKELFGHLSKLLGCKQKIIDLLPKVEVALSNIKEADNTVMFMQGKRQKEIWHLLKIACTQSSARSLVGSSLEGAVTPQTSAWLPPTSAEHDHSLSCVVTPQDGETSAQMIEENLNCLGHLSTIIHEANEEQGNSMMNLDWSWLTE
Chain of UniProt Q9Y485 (Q9Y485 whole entry, looked up): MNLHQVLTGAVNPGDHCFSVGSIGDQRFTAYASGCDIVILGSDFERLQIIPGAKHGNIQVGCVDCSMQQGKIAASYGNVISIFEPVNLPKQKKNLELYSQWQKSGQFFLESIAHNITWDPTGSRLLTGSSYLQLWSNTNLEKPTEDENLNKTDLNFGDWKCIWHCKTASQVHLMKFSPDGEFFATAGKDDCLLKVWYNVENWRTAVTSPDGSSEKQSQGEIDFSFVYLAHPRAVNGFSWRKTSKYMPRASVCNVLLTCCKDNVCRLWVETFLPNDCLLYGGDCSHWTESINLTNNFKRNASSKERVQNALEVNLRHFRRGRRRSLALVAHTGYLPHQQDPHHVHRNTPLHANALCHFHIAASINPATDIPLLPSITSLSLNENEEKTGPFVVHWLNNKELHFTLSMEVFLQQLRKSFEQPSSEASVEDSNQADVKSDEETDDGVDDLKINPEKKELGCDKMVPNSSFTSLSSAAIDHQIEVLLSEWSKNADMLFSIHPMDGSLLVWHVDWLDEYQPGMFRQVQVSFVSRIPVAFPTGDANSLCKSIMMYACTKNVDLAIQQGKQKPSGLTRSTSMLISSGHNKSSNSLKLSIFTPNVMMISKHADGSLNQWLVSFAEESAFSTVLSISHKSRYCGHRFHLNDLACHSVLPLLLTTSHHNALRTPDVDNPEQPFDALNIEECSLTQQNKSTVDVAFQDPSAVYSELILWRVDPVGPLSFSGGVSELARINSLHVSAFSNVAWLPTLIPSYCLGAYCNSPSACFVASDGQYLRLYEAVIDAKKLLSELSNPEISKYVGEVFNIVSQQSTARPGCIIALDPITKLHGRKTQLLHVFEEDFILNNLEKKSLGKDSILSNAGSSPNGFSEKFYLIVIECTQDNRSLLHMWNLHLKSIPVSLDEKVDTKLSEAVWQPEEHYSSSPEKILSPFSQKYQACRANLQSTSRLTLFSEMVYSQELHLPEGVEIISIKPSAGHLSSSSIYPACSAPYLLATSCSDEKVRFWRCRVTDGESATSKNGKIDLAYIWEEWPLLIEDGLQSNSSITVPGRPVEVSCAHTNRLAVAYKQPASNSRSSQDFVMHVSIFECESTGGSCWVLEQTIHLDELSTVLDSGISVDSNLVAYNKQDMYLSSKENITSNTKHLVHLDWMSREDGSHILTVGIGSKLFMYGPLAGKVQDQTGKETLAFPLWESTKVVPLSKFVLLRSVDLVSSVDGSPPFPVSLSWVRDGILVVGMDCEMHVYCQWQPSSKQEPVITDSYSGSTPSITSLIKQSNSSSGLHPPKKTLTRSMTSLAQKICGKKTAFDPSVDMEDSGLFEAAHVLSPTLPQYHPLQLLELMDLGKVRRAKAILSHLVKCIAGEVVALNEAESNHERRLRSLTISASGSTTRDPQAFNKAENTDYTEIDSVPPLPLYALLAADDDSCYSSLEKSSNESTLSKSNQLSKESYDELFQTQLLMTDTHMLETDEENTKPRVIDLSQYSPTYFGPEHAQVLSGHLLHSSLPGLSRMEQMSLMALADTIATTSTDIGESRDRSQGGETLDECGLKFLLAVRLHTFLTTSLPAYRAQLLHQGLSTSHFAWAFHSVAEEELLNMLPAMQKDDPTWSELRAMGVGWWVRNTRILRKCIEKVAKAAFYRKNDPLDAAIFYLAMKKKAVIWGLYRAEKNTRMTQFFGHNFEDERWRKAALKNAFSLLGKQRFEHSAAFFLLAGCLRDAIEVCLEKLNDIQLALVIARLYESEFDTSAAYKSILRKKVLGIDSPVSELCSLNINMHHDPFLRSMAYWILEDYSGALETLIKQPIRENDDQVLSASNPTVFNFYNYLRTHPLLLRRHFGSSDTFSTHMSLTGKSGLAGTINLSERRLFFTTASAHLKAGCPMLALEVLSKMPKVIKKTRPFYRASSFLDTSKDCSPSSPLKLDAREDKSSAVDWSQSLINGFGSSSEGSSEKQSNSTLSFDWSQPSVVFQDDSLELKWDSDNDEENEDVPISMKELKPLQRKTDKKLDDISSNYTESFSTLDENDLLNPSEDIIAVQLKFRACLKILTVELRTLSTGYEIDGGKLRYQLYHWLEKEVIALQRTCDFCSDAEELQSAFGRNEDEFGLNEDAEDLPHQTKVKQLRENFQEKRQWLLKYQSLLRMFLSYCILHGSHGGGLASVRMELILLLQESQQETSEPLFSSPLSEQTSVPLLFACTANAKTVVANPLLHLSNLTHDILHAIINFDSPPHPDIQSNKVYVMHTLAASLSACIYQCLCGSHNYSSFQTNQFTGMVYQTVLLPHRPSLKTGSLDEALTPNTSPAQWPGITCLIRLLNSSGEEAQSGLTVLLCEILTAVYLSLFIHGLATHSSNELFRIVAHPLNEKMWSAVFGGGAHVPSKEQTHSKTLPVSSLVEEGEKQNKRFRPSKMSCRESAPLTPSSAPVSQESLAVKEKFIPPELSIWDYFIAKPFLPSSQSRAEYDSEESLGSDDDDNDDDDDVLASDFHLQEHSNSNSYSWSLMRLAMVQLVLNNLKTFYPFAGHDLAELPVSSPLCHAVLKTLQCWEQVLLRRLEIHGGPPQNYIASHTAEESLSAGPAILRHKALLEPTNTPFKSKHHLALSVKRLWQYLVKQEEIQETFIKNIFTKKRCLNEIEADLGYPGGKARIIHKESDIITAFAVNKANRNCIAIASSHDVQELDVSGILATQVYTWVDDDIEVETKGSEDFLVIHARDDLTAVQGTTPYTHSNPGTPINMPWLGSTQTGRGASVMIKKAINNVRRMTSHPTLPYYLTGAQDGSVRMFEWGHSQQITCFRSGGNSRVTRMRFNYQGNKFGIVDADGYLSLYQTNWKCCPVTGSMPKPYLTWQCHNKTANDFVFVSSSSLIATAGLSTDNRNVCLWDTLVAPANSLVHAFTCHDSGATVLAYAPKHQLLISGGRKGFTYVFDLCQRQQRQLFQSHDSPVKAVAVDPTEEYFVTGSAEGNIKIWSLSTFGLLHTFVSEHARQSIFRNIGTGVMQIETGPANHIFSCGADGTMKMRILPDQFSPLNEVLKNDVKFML
Chain of UniProt Q9Y6M4 (Q9Y6M4 whole entry, looked up): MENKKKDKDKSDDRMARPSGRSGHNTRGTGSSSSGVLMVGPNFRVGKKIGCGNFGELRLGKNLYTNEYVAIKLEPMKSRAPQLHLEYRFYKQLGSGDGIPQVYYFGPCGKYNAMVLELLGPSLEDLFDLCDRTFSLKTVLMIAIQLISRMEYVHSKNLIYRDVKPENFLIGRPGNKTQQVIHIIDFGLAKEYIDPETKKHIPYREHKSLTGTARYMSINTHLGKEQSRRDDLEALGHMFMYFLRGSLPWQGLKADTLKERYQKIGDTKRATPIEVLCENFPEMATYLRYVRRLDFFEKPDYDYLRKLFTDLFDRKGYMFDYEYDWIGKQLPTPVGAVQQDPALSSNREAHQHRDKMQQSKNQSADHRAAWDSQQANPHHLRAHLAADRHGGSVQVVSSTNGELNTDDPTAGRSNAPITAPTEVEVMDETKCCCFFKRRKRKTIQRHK

| Target | log2 fold change (vemurafenib) | log2 fold change [1] | log2 fold change (barasertib) | log2 fold change [2] | log2 fold change (volasertib) | log2 fold change [3] | log2 fold change [4] | log2 fold change [5] | log2 fold change (saracatinib) | log2 fold change (sotrastaurin) | log2 fold change (alvocidib) | log2 fold change (Tubastatin A) | log2 fold change [6] | log2 fold change (defactinib) | log2 fold change [7] | log2 fold change (encorafenib) | log2 fold change [8] | log2 fold change (alisertib) | log2 fold change [9] | log2 fold change (gefitinib) |
| --- | --- | --- | --- | --- | --- | --- | --- | --- | --- | --- | --- | --- | --- | --- | --- | --- | --- | --- | --- | --- |
| CLP1 (UniProt Q92989) | -0.035 | 0 | 0.03 | -0.045 | -0.05 | 0.015 | -0.13 | 0.096 | 0.115 | 0.036 | -0.103 | -0.179 | 0.004 | 0.071 | -0.037 | 0.02 | 0.023 | -0.002 | 0.031 | 0.033 |
| DDB2 (UniProt Q92466) | -0.073 | 0.001 | 0.025 | 0.015 | -0.003 | 0 | 0.006 | 0.019 | -0.022 | 0.075 | 0 | 0.06 | 0.041 | 0.262 (active) | 0.069 | 0.079 | -0.065 | 0.045 | 0.055 | -0.131 |
| DMXL1 (UniProt Q9Y485) | 0.024 | 0.028 | -0.005 | 0.015 | -0.06 | 0.026 | -0.017 | -0.004 | 0.002 | 0.023 | 0.01 | -0.014 | 0.019 | 0.024 | 0.012 | 0.055 | -0.015 | -0.031 | 0.009 | 0.038 |
| CNOT6L (UniProt Q96LI5) | 0.035 | -0.007 | 0.065 | -0.006 | 0.006 | 0.078 | -0.422 (active) | 0.107 | 0.048 | -0.019 | -0.091 | 0.022 | 0.022 | 0.046 | 0.013 | 0.036 | 0.066 | -0.005 | 0.037 | -0.033 |
| DMAC2L (UniProt Q99766) | 0.002 | 0.026 | 0.065 | 0.075 | -0.028 | 0.021 | -0.017 | 0.053 | 0.058 | -0.012 | 0.029 | 0 | -0.056 | 0.022 | 0.018 | 0.016 | -1.03 (active) | 0.074 | 0.031 | 0.061 |
| DAZAP1 (UniProt Q96EP5) | 0.036 | 0.043 | -0.017 | 0.016 | 0.011 | 0.065 | 0.129 | 0.032 | 0.003 | -0.109 | -0.027 | 0.042 | -0.026 | -0.039 | 0.058 | -0.018 | -0.045 | 0.009 | -0.004 | 0.034 |
| CHML (UniProt P26374) | 0.01 | 0.008 | 0.004 | 0.011 | 0.022 | -0.007 | -0.012 | 0.026 | -0.002 | 0.005 | -0.019 | 0.008 | -0.004 | -0.025 | 0.002 | 0.003 | 0.005 | 0.014 | 0.011 | 0.012 |
| CHUK (UniProt O15111) | 0.026 | 0.001 | 0.059 | -0.095 | -0.047 | -0.045 | 0.111 | -0.097 | 0.059 | 0.017 | 0.029 | -0.203 | 0.077 | 0.089 | -0.039 | -0.021 | 0.121 | 0.018 | 0.052 | -0.06 |
| CSNK2A1 (UniProt P68400) | -0.124 | 0.017 | -0.025 | -0.057 | -0.039 | 0.006 | -0.009 | 0.165 | -0.028 | 0.019 | 0.077 | 0.019 | 0.337 (active) | 0.056 | -0.002 | -0.004 | -0.005 | 0.012 | 0.112 | -0.024 |
| CNIH4 (UniProt Q9P003) | 0.217 | 0.064 | 0.585 | 0.051 | -0.077 | -0.19 |  |  | 0.021 | 0.066 |  | 0.1 | 0.048 | 0.442 | 0.049 | 0.06 | -0.249 | 0.1 | 0.031 | 0.17 |
| CUEDC2 (UniProt Q9H467) | 0.06 | 0.001 | 0.026 | 0.038 | 0.027 | -0.084 | 0.694 (active) | -0.07 | 0.002 | 0 | 0.054 | 0.036 | 0.03 | 0.055 | 0.078 | 0.006 | -0.026 | -0.019 | -0.009 | 0.019 |
| DCTN1 isoform 4 (UniProt Q14203) | 0.07 | 0.089 |  | 0.139 | -0.019 | -0.28 | 0.34 | 0.121 | 0.123 | -0.027 | 0.3 | -0.254 | 0.212 | -0.046 | 0.105 | 0.078 | -0.064 | 0.107 | -0.05 | 0.051 |
| COQ8A (UniProt Q8NI60) | 0.036 | -0.009 | 0.134 | 0.026 | -0.026 | -0.029 | -0.214 | 0.573 (active) | 0.697 (active) | 0.016 | 0.051 | -0.06 | 0.384 | 0 | 0.079 | 0.145 | -0.009 | -0.023 | 0.009 | 0.447 |
| CSNK1G3 (UniProt Q9Y6M4) | -0.004 | -0.053 | -0.028 |  | 0.002 | 0.039 | -0.095 | 0.065 | 0.043 | 0.035 | 0.032 | 0.064 | 0.014 | 0.069 | 0.03 | 0.018 | -0.033 | -0.005 | 0.459 (active) | -0.005 |
| DIAPH1 (UniProt H9KV28) | 0.098 | -0.01 | 0.091 | -0.049 | -0.046 | -0.046 | -0.07 | 0.153 |  | -0.001 | -0.039 | 0.032 | 0.036 | 0.012 |  | 0.054 | 0.213 | -0.012 | 0.026 | -0.005 |
| DARS (UniProt P14868) | 0.02 | 0.021 | 0.021 | -0.099 | -0.043 | 0.062 | 0.026 | -0.012 | 0.018 | 0.011 | 0.012 | -0.119 | -0.012 | 0.012 | -0.061 | 0.028 | 0.049 | 0.038 | 0.003 | -0.014 |
| DHRS3 (UniProt O75911) | 0.082 | 0.012 | -0.01 | -0.03 | 0.033 | -0.041 | -0.061 | 0.034 | 0.029 | 0.013 | -0.013 | 0.105 | 0.043 | -0.006 | 0.085 | -0.044 | 0.151 | -0.006 | -0.011 | 0.071 |
